Screening data as filed in PubChem BioAssay.
Many of the other results were omitted from the sample, so hits are more common in it than they were.
D1 mod = D1 dopamine receptor (human) allosteric modulation | B-score at 10 µM | HEK293 D1, CRE-luciferase, dopamine EC30 potentiation; actives deviate in either direction | hit rate 5.9% among 58,000 | P21728;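 active means luminescence count or its row- and column-corrected plate score outside the 99.7% band of the plate's sample wells, on either side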
FXIa inh mix = factor XIa (human) inhibition, mixture screen; purified FXIa, fluorogenic substrate, pooled mixtures; inhibition, % at 5 µM; hit rate 0.19% among 62,000;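 further: each value is inhibition by a whole ten-compound pool holding the compound; 0% = enzyme with no mixture and 100% = wells lacking enzyme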
TNAP act mid DEA = activators of human TNAP at intermediate phosphate acceptor | P05186 | purified TNAP, CDP-star luminescence, 100 mM DEA, 30 min; active compounds read high; scale: 0 levamisole-inhibited, 1 vehicle-only enzyme | activation factor at 20 µM | 64,000 tested, under 10 active;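 active means activation factor of at least 2 at 20 µM, relative to controls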
Target sequence (P05186 whole entry, looked up): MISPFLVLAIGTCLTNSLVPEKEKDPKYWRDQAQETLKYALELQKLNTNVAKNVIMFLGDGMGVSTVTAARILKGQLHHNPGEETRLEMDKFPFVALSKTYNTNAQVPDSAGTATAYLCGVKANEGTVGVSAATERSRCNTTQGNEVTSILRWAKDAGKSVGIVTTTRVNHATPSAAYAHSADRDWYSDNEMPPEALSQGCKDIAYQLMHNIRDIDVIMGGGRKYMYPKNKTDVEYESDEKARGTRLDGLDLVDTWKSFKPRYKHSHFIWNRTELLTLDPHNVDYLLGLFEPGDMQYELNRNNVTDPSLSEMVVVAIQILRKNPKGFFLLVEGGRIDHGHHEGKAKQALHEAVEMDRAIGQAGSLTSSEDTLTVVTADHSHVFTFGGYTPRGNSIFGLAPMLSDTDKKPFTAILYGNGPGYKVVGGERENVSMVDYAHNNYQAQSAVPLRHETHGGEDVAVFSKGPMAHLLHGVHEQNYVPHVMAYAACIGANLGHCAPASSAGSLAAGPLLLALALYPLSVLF
FXIIa inh mix = factor XIIa (human) inhibition, mixture screen | P00748 | purified FXIIa, fluorogenic substrate, pooled mixtures | inhibition, % at 5 µM | hit rate 0.2% among 62,000 | AID 684;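 further: 0% = enzyme without compound and 100% = no enzyme blank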
Candida biofilm = kills Candida albicans biofilms; hit rate 0.14% among 85,000; inhibition, % at 6 µM; C. albicans biofilm + clotrimazole, Alamar Blue;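 active means inhibition above 20%; inactive means inhibition below 20%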;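 further: preformed 24 hr biofilms exposed to compound for 48 hr; 0% = biofilm without compound and 100% = blank killed by clotrimazole plus chlorhexidine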
HePTP inhibitor = blocks human HePTP tyrosine phosphatase | recombinant HePTP phosphatase activity, OD absorbance | inhibition, % at 20 µM | hit rate 0.64% among 110,000 | AID 521; in the data active means inhibition above about 50%;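 further: plate controls were vehicle for no effect and reference inhibitor for full effect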
The depositor's hits bear a star. Unless noted, no stated cut-off is given here; in the data, active means inhibition above about 20% (passing the limit was not always enough); inactive means the rest.

O=C(O)CCN1C(=O)/C(=C/c2cn(-c3ccccc3)nc2-c2ccc(Br)cc2)SC1=S was read as HePTP inhibitor 101.3*.
Fc1ccc(C2=Nn3c(nnc3-c3n[nH]c4c3CCC4)SC2)cc1 was read as D1 mod -3.03*, FXIa inh mix 7.4, TNAP act mid DEA 1, FXIIa inh mix 1.9, Candida biofilm 8.9 and HePTP inhibitor 0.5.
For CCCn1c(SCC(=O)Nc2ccc3c(c2)OCO3)nc2c1c(=O)n(C)c(=O)n2C the results were D1 mod 4.78*, FXIa inh mix 3.0, TNAP act mid DEA 0.9, FXIIa inh mix 4.5, Candida biofilm -4.1 and HePTP inhibitor 5.3.
`O=C(N=Nc1c(O)[nH]c2ccc([N+](=O)[O-])cc12)c1ccc2c(c1)OCO2` gave HePTP inhibitor 102.1*.
For COc1ccccc1C(=O)Oc1ccc(C(C)C)cc1 the results were Candida biofilm 58.0*.
For CC(=O)N1CCN(c2ccccc2NC(=O)COc2cc(C)ccc2C(C)C)CC1 the results were D1 mod -5.32*, FXIa inh mix 5.1, TNAP act mid DEA 0.8, FXIIa inh mix 13.4, Candida biofilm 1.4 and HePTP inhibitor 5.7.
COc1cccc(C2C3(C#N)C(N)=NC(OC)(OC)C23C#N)c1 (stereo unspecified) was read as Candida biofilm 6.9.
`CCCCOc1ccc(C(=O)NC)cc1` gave D1 mod -0.0637, FXIa inh mix 11.9, TNAP act mid DEA 0.9, FXIIa inh mix 0.4, Candida biofilm 4.9 and HePTP inhibitor 5.9.
`O=C(Nc1nccs1)c1sc2ccccc2c1Cl` gave HePTP inhibitor 81.9*.
O=C(O)c1ccccc1N=Nc1cc(-c2ccccc2)oc1O was read as HePTP inhibitor 100.8*.
Screening O=S(=O)(NCc1ccc(Cl)cc1)c1cnc[nH]1 returned D1 mod 0.269, FXIa inh mix 4.9, TNAP act mid DEA 0.8, FXIIa inh mix 2.9, Candida biofilm 8.8 and HePTP inhibitor -13.7.
Oc1ccc(-n2c(O)c(/C=C3\C=Nc4ccccc43)sc2=S)cc1 was read as HePTP inhibitor 5.6.
COc1ccc(/C=N\NC(=O)c2ccc([N+](=O)[O-])cc2)cc1Cl was read as HePTP inhibitor -5.2.
Screening O=C1/C(=C/c2nc3ccccc3c(=O)n2-c2ccccc2)c2ccccc2N1Cc1ccccc1 returned HePTP inhibitor 8.0.
CC(C)c1ccc(N2C(=O)NC(=O)/C(=C/c3ccc([N+](=O)[O-])o3)C2=O)cc1 was read as HePTP inhibitor 88.4*.
For O=C(Nc1nc(-c2nc3ccccc3s2)cs1)C1CC1 the results were D1 mod -3.39*, FXIa inh mix 3.0, TNAP act mid DEA 0.9, FXIIa inh mix 5.0, Candida biofilm 17.7 and HePTP inhibitor -5.2.
C=CCc1c(C)c(C#N)c2nc3ccccc3n2c1N1CCN(C)CC1 was read as D1 mod 15.6*, TNAP act mid DEA 1.1, Candida biofilm 6.5 and HePTP inhibitor -7.2.
For CSc1ccccc1C(=O)O/N=C(\c1ccncc1)c1ccc([N+](=O)[O-])cc1 the results were HePTP inhibitor 2.4.
`O=C1c2ccccc2-c2onc3ccc(N4CCCCC4)c1c23` gave HePTP inhibitor 6.5.
COc1ccc(C2(C(N)=O)CCCCC2)cc1OC was read as D1 mod 8.46*, FXIa inh mix -1.6, TNAP act mid DEA 1, FXIIa inh mix 8.8, Candida biofilm -5.6 and HePTP inhibitor 3.4.
`CN1C(=O)/C(=C\C=C\c2ccc(Br)cc2)SC1=S` gave HePTP inhibitor -3.3.
`O=C(/C=C/c1cccc(Cl)c1)c1ccc2c(c1)OCCO2` gave HePTP inhibitor -8.0.
N#Cc1cc2c(nc1SCC(O)CS(=O)(=O)Cc1ccccc1)CCCC2 (stereo unspecified) was read as D1 mod -3.55*, FXIa inh mix 4.6, TNAP act mid DEA 1, FXIIa inh mix 33.5, Candida biofilm 0.1 and HePTP inhibitor -5.4.
Screening C=CCc1ccccc1OCC(O)CN1CCN(c2ccccc2OC)CC1 (stereo unspecified) returned D1 mod -6.07*, FXIa inh mix -5.3, TNAP act mid DEA 0.9, FXIIa inh mix 2.7, Candida biofilm 5.2 and HePTP inhibitor 6.6.
O=C(NC1=NC2CCCCC2N1)c1ccccc1 (stereo unspecified) was read as D1 mod -5.44*, FXIa inh mix 1.7, TNAP act mid DEA 0.9, FXIIa inh mix 13.8, Candida biofilm 4.7 and HePTP inhibitor 3.7.
Screening O=C1NC(=Nc2cccnc2)S/C1=C\c1ccc(F)cc1 returned HePTP inhibitor 9.9.
C=CCSc1nc(N)c(C#N)c(-c2cccs2)c1C#N was read as HePTP inhibitor 1.6.
Screening CCOC(=O)c1c(NC(=O)c2ccncc2)sc2c1CCC(C)C2 (stereo unspecified) returned HePTP inhibitor -12.3.
Screening COc1ccc(OC)c(C(=O)CSc2nc3c(c(=O)n(C)c(=O)n3C)n2C(C)C)c1 returned D1 mod 6.07*, FXIa inh mix -2.8, TNAP act mid DEA 1, FXIIa inh mix -1.4, Candida biofilm 3.3 and HePTP inhibitor 0.8.
COc1ccc(C2C(C(=O)N3CCN(c4ccccn4)CC3)CC(=O)N2c2ccc(OC)cc2)cc1 (stereo unspecified) was read as D1 mod -3.08*, FXIa inh mix -1.8, TNAP act mid DEA 0.9, FXIIa inh mix 1.6, Candida biofilm 1.9 and HePTP inhibitor 7.8.
`CN1CCN(c2ncnc3c2sc2nc(N4CCOCC4)c4c(c23)CCC4)CC1` gave D1 mod -0.321, FXIa inh mix 1.9, TNAP act mid DEA 1, FXIIa inh mix 8.4, Candida biofilm -3.4 and HePTP inhibitor 6.9.
For CCOC(=O)c1ccc(N2NC(=O)/C(=C/c3ccc(C=O)cc3)C2=O)cc1 the results were HePTP inhibitor 95.7*.
`O=C(CN1CCN(c2ccccc2)CC1)Nc1c(C(=O)C2CC2)oc2ccccc12` gave D1 mod 0.549 and Candida biofilm 3.1.
Screening CC1N(c2ccccn2)c2ccccc2N1c1ccccn1 returned HePTP inhibitor 2.6.
Screening CCCOc1ccc(/C=C/C(=O)c2ccc(F)cc2)cc1OCC returned HePTP inhibitor 1.0.
`O=c1c(-c2cc3ccccc3o2)[n+]([O-])c2ccccc2n1OCc1ccccn1` gave Candida biofilm 5.3.
For O=C(C(Sc1ccccc1)c1ccccc1)N1CCCC1 (stereo unspecified) the results were HePTP inhibitor 102.1*.
CCN1C(=O)/C(=C/c2cc3c(cc2Br)OCO3)SC1=S was read as HePTP inhibitor 7.7.
Screening COc1c(Cl)ccc(Cl)c1C(=O)Nc1cccc(Br)c1 returned HePTP inhibitor -0.2.
